In PubChem BioAssay (Tox21):
Values joined by “and” are separate entries in the source; they are usually repeats but may differ in a detail not shown here. Equal entries are not always repeated. Results filed as inconclusive are left out. A call without a number means that no potency is given here. Some compounds were tested as several samples or in several runs, with calls that do not always agree. Active and inactive are the calls of the source. Unless noted, the call rests on the fitted dose curve; in most records, active means well fitted curve in the direction sought with a large enough effect in the repeat runs; inconclusive means weak or mixed curves; inactive means no such curve, though single readings can be large; an effect the other way counts as inactive or inconclusive.

Assays:
[1] = qHTS assay to identify small molecule agonists of the RXR signaling pathway - cell viability counter screen (AID 1159529); further: nearly all actives have a fitted effect of over 50% in size; further: potency means the concentration at half of the fitted maximal effect
Method in brief: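 RXR-alpha-UAS-bla HEK 293T cells in medium with 2% charcoal-stripped FBS were pre-incubated 5 hr, then compound-treated 16 hr at 37 C. Viability was read by CellTiter-Glo luminescence in the same wells as the beta-lactamase assay, with tetraoctyl ammonium bromide as positive control.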

[2] = qHTS assay to identify small molecule antagonists of the retinoid acid receptor (RAR) signaling pathway - cell viability counter screen (AID 1159551); further: nearly all actives have a fitted effect of over 35% in size
Method in brief: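 Cells (C3RL4) are plated, incubated overnight, dosed with compound in DMSO, then given retinol at 1 uM final. After 6 h at 37 C, CellTiter-Glo is added and luminescence read following 30 min at room temperature.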

[3] = qHTS assay to identify small molecule antagonists of the estrogen related receptor (ERR) signaling pathway - cell viability counter screen (AID 1224818); further: series mostly up to about 46 µM
Method in brief: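 ERR cells, 2,000/well; 6 h settle at 37 C/5% CO2; compound pin transfer (DMSO); 17.5 h at 37 C; CellTiter-Fluor, 30 min, fluorescence read.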

[4] = qHTS assay to identify small molecule antagonists of the estrogen related receptor signaling pathway with the pleiotropic PPARgamma coactivator (PGC) cell viability counter screen (AID 1224822;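 further: series mostly up to about 46 µM; viability read after 17.5 h compound exposure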)
Method in brief: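 Multiplexed viability counter screen run in PGC/ERR cells treated with compounds for 17.5 h at 37 C; live-cell protease signal measured by CellTiter-Fluor fluorescence.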

[5] = qHTS assay to identify small molecule antagonists of the estrogen related receptor (ERR) signaling pathway from Tox21 library - cell viability counter screen (AID 1224834); further: nearly all actives have a fitted effect of over 30% in size; further: potency means the concentration at half of the fitted maximal effect
Method in brief: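 ERR cells, 2,000/well; 6 h settle at 37 C/5% CO2; pin-tool compound transfer in DMSO; 17.5 h at 37 C; CellTiter-Fluor, 30 min; fluorescence intensity.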

[6] = target: Luciferin 4-monooxygenase (Photinus pyralis) (UniProt P08659); assay: qHTS assay to identify small molecule inhibitors of firefly luciferase (AID 1224835); further: series mostly up to about 120 µM; nearly all actives have a fitted effect of over 25% in size
Method in brief: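 Biochemical qHTS: compounds run as interplate titrations against purified firefly enzyme, with D-luciferin and ATP each at its KM concentration. Light output recorded by CCD imaging.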

[7] = qHTS assay to identify small molecule agonists of the constitutive androstane receptor (CAR) signaling pathway - cell viability counter screen (AID 1224836); further: nearly all actives have a fitted effect of over 45% in size; further: potency means the concentration at half of the fitted maximal effect
Method in brief: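 HepG2 cells stably carrying hCAR and a CYP2B6-2.2kb reporter; 15-concentration compounds plus PK11195 (final 0.75 uM), 23 hr at 37 C/5% CO2. Viability read by CellTiter-Fluor fluorescence.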

[8] = qHTS assay to identify small molecule antagonists of the constitutive androstane receptor (CAR) signaling pathway - cell viability counter screen (AID 1224837); further: nearly all actives have a fitted effect of over 45% in size; further: potency means the concentration at half of the fitted maximal effect
Method in brief: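 Viability was measured with CellTiter-Fluor in a HepG2 line carrying stably transfected hCAR and a CYP2B6-2.2kb construct. Cells were exposed for 23 hr at 37 C to 15 compound concentrations with 50 nM CITCO as agonist.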

[9] = qHTS assay to identify small molecule antagonists of the estrogen related receptor signaling pathway with the pleiotropic PPARgamma coactivator (PGC) from Tox21 10K library - cell viability counter screen (AID 1224840; active means well fitted cell-killing curve with a large enough effect in the repeat runs, not every such curve was filed as active; further: nearly all actives have a fitted effect of over 40% in size; further: potency means the concentration at half of the fitted maximal effect)
Method in brief: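 Multiplexed viability counter screen in the PGC/ERR cell line: cells treated with DMSO-dissolved compounds for 17.5 hours at 37 C, then viability measured as CellTiter-Fluor fluorescence.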

[10] = target: Retinoic acid receptor RXR-alpha (Homo sapiens) (UniProt P19793); assay: qHTS assay to identify small molecule agonists of the RXR signaling pathway (AID 1159527; calls by dose curve; further: nearly all actives have a fitted effect of over 35% in size; further: potency means the concentration at half of the fitted maximal effect)
Method in brief: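 GeneBLAzer RXR-alpha-UAS-bla HEK 293T cells in 2% charcoal-stripped FBS medium were exposed to compounds for 16 hr at 37 C in agonist mode. Beta-lactamase reporter read as 460/530 nm FRET ratio after 2 hr substrate loading.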

[11] = target: Nuclear receptor subfamily 1 group I member 3 (Homo sapiens) (UniProt Q14994); assay: qHTS assay to identify small molecule antagonists of the constitutive androstane receptor (CAR) signaling pathway (AID 1224838);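 further: HepG2 cells stably expressing hCAR with CYP2B6 luciferase reporter stimulated by CITCO; nearly all actives have a fitted effect of over 40% in size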; further: potency means the concentration at half of the fitted maximal effect
Method in brief: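 Antagonist mode used CITCO at a final 50 nM to activate CAR in human hepatoma HepG2 cells carrying stable hCAR and a 2.2 kb CYP2B6 promoter-luciferase construct. Compounds were tested at 15 concentrations over 24 h, with luminescence as the end point.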

[12] = target: Nuclear receptor subfamily 1 group I member 3 (Homo sapiens) (UniProt Q14994); assay: qHTS assay to identify small molecule agonists of the constitutive androstane receptor (CAR) signaling pathway (AID 1224839); further: nearly all actives have a fitted effect of over 15% in size; further: potency means the concentration at half of the fitted maximal effect
Method in brief: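 HepG2 cells stably co-transfected with hCAR and a CYP2B6-2.2kb luciferase reporter; compounds at 15 concentrations with 0.75 uM PK11195 present. After 24 hr at 37 C, luciferase read by ONE-Glo luminescence.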

[13] = qHTS assay to identify small molecule antagonists of the estrogen related receptor signaling pathway with the pleiotropic PPARgamma coactivator (PGC) from Tox21 10K library (AID 1224841; call rule not given here; further: actives are mostly falling curves and most rising ones were filed inactive; nearly all actives have a fitted effect of over 50% in size; further: potency means the concentration at half of the fitted maximal effect)
Method in brief: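 Steps: plate 2,000 PGC/ERR cells per well; incubate 6 h at 37 C with 5% CO2; transfer compounds from DMSO stocks by pin tool; incubate 18 h at 37 C; add One-Glo; measure luminescence 30 min later.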

[14] = qHTS assay to identify small molecule agonists of the estrogen related receptor signaling pathway with the pleiotropic PPARgamma coactivator (PGC) from Tox21 10K library (AID 1224842); further: nearly all actives have a fitted effect of over 15% in size
Method in brief: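 PGC/ERR reporter cell line, 2,000 cells per well, incubated 6 h at 37 C before 23 nL compound in DMSO was added. After 18 h at 37 C, One-Glo luminescence read following 30 min at room temperature.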

[15] = qHTS assay to identify small molecule antagonists of the retinoic acid receptor (RAR) signaling pathway (AID 1159552; further: nearly all actives have a fitted effect of over 50% in size)
Method in brief: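 Retinol signaling pathway inhibitors screened in C3RL4 RARE-luciferase reporter cells seeded overnight at 37 C, then compounds added with 1 uM (final) retinol as pathway substrate. After 6 hr at 37 C, luciferase luminescence read after 30 min at room temperature.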

[16] = qHTS assay to identify small molecule agonists of the retinoic acid receptor (RAR) signaling pathway (AID 1159553)
Method in brief: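 Seed C3RL4 reporter cells at 1,000 per well and incubate overnight at 37 C. Add compounds in DMSO, incubate 6 hr. Add luciferase reagent, wait 30 min at room temperature, read luminescence.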

[17] = qHTS assay to identify small molecule antagonists of the estrogen related receptor (ERR) signaling pathway (AID 1224819;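 further: luminescence from an ERR-driven luciferase reporter measured with One-Glo reagent; series mostly up to about 46 µM; nearly all actives have a fitted effect of over 50% in size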)
Method in brief: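 qHTS in ERR cells, 2,000/well, 1536 format. Cpd (DMSO) added after 6 h settle, 18 h 37 C. One-Glo luminescence, 30 min RT.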

[18] = qHTS assay to identify small molecule agonists of the estrogen related receptor (ERR) signaling pathway (AID 1224820)
Method in brief: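 Luminescence readout (One-Glo, 30 min RT) from NTP-supplied ERR cell line exposed to compounds for 18 h at 37 C. Cells seeded 2,000 per well and pre-incubated 6 h before pin-tool compound transfer.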

[19] = test system: estrogen-related receptor alpha (ERRalpha) with PGC-1alpha coactivator, human; assay: qHTS assay to identify small molecule antagonists of the estrogen related receptor signaling pathway with the pleiotropic PPARgamma coactivator (PGC) (AID 1224821; calls by dose curve)
Method in brief: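 PGC/ERR reporter cells; 6 h pre-incubation 37 C/5% CO2; pin-tool compound in DMSO, 18 h 37 C; One-Glo added, 30 min RT; luminescence read. qHTS antagonist mode.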

[20] = qHTS assay to identify small molecule agonists of the estrogen related receptor signaling pathway with the pleiotropic PPARgamma coactivator (PGC) (AID 1224823)
Method in brief: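 Luminescence readout (One-Glo, 30 min RT) from PGC/ERR cell line treated 18 h at 37 C with pin-tool-delivered DMSO compound solutions; cells plated 6 h before dosing. Quantitative HTS format.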

Chain of Luciferin 4-monooxygenase (Photinus pyralis) (P08659 whole entry, looked up): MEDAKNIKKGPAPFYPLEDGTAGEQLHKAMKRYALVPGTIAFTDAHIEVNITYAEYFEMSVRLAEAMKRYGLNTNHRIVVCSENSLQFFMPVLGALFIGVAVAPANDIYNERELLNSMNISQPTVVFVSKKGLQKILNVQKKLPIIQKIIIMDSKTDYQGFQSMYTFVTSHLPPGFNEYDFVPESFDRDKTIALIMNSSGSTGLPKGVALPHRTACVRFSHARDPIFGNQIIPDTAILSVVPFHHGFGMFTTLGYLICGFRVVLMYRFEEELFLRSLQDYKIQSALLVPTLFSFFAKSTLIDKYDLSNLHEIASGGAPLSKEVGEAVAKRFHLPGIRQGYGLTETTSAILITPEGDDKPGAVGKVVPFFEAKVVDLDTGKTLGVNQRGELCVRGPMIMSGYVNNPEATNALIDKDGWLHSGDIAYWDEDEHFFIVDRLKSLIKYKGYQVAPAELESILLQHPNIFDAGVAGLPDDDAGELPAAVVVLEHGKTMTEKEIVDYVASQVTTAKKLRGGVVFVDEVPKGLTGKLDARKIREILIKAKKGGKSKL
Chain of Retinoic acid receptor RXR-alpha (Homo sapiens) (P19793 whole entry, looked up): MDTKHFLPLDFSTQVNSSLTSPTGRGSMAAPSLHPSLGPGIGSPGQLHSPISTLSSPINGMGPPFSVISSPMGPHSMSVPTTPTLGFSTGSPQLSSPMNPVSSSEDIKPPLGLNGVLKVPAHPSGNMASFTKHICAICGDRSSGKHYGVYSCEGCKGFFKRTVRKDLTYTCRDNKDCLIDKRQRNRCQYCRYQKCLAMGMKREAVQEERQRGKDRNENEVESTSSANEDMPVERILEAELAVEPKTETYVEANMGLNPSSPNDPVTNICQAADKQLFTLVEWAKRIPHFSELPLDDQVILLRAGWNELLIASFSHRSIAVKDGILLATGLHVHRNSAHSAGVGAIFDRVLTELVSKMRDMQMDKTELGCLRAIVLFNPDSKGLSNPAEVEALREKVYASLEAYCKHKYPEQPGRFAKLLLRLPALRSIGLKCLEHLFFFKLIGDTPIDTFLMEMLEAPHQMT
Chain of Nuclear receptor subfamily 1 group I member 3 (Homo sapiens) (Q14994 whole entry, looked up): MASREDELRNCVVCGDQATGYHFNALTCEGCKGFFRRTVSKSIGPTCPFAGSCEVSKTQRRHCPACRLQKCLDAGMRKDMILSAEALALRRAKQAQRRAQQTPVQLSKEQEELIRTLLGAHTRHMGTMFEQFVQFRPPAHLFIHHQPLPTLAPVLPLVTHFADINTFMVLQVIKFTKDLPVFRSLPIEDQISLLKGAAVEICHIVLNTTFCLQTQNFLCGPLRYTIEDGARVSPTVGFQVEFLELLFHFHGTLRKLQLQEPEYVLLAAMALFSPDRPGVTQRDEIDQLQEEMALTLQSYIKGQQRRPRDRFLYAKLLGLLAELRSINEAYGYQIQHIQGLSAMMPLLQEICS

| SMILES | Potency [1] | outcome [2] | outcome [3] | outcome [4] | Potency [5] | Potency [6] | Potency [7] | Potency [8] | Potency [9] | Potency [10] | Potency [11] | Potency [12] | Potency [13] | Potency [14] | Potency [15] | outcome [16] | outcome [17] | Potency [18] | outcome [19] | Potency [20] |
| --- | --- | --- | --- | --- | --- | --- | --- | --- | --- | --- | --- | --- | --- | --- | --- | --- | --- | --- | --- | --- |
| CCCC(CCC)C(=O)O | inactive | inactive | inactive | inactive | inactive | inactive | inactive | inactive | inactive | – | – | – | – | – | – | – | – | – | – | – |
| O=C1NC(=O)c2ccccc21 | inactive | inactive | – | – | inactive | inactive | inactive | inactive | inactive | inactive | inactive | inactive | – | – | – | – | – | – | – | – |
| O=C(O)CS | inactive | inactive | – | – | inactive | inactive | inactive | inactive | inactive | inactive | – | – | – | – | – | – | – | – | – | – |
| CC(=O)OCC(COC(C)=O)OC(C)=O | inactive | inactive | – | – | inactive | inactive | inactive | inactive | inactive | inactive | – | – | inactive | inactive | – | – | – | – | – | – |
| C/C=C/c1ccc(OC)cc1 | inactive | inactive | – | – | inactive | inactive | inactive | inactive | inactive | inactive | inactive | inactive | – | – | – | – | – | – | – | – |
| CCCCOC(=O)CC(CC(=O)OCCCC)(OC(C)=O)C(=O)OCCCC | inactive | inactive | – | – | inactive | inactive | inactive | inactive | inactive | inactive | inactive | 17.4 µM (active) and 27.3 µM (active) | inactive and 24.6 µM (active) | inactive | – | – | – | – | – | – |
| Nc1ccc(O)c(C(=O)O)c1 | inactive | inactive | – | – | inactive | – | inactive | inactive | inactive | inactive | inactive | inactive | inactive | inactive | inactive | inactive | – | – | – | – |
| Cn1cc[nH]c1=S | inactive | inactive | – | – | inactive | inactive | inactive | inactive | inactive | – | – | inactive | – | – | inactive | inactive | – | – | – | – |
| NC(N)=NC(=O)c1nc(Cl)c(N)nc1N | inactive | inactive | inactive | inactive | inactive | inactive | inactive | inactive | inactive | inactive | 61.5 µM (active) and 50.4 µM (active) and inactive | inactive | – | – | – | – | – | – | – | – |
| O=C(C1CCCCC1)N1CC(=O)N2CCc3ccccc3C2C1 (stereo not given) | inactive | inactive | inactive | inactive | – | inactive | inactive | inactive | inactive | – | – | inactive | inactive | inactive | inactive | inactive | inactive | inactive | inactive | inactive |
| O=C(c1ccccc1)c1ccccc1 | inactive | inactive | – | – | inactive | – | inactive | inactive | inactive | inactive | – | – | – | – | inactive | inactive | – | – | – | – |
| O=S(=O)(O)NC1CCCCC1 | inactive | inactive | – | – | inactive | – | inactive | inactive | inactive | inactive | inactive | inactive | – | – | inactive | inactive | – | – | – | – |
| O=C(O)c1[nH]n(-c2ccc(S(=O)(=O)O)cc2)c(=O)c1N=Nc1ccc(S(=O)(=O)O)cc1 | inactive | inactive | – | – | 26.6 µM (active) and 27.4 µM (active) and 28.6 µM (active) | inactive | 30.7 µM (active) and 45.4 µM (active) | 48.7 µM (active) and 28.6 µM (active) | 27.4 µM (active) and 45.4 µM (active) | inactive | inactive | inactive | – | – | – | – | – | – | – | – |
| O=C(O)c1cccnc1 | inactive | inactive | – | – | inactive | – | inactive | inactive | inactive | – | inactive | inactive | – | – | – | – | – | – | – | – |
| Cn1c(=O)c2[nH]cnc2n(C)c1=O | inactive | inactive | inactive | inactive | inactive | inactive | inactive | inactive | inactive | 13.8 µM (active) and inactive | – | – | – | – | – | – | – | – | – | – |
| Cc1cc(=O)[nH]c(=S)[nH]1 | inactive | inactive | – | – | inactive | inactive | inactive | inactive | inactive | inactive | inactive | inactive | – | – | – | – | – | – | – | – |
| Cc1ccc(O)cc1 | inactive | inactive | – | – | inactive | inactive | – | – | inactive | inactive | – | – | – | – | inactive | inactive | – | – | – | – |
| N=C(N)c1ccc(OCCCCCOc2ccc(C(=N)N)cc2)cc1 | inactive | inactive | – | – | inactive | inactive | inactive | – | inactive | inactive | – | – | – | – | inactive | inactive | – | – | – | – |
| c1ccc2[nH]ccc2c1 | 48.2 µM (active) and inactive | inactive | – | – | 26.9 µM (active) and inactive | inactive | – | – | 8.49 µM (active) and inactive | inactive | – | – | 2.69 µM (active) and inactive | inactive | – | – | – | – | – | – |
| COc1c2occc2cc2ccc(=O)oc12 | inactive | inactive | – | – | inactive | – | inactive | inactive | inactive | inactive | – | – | – | – | inactive | inactive | – | – | – | – |
| O=C(O)/C=C\C(=O)O | inactive | inactive | – | – | – | inactive | inactive | inactive | – | inactive | inactive | – | – | – | – | – | – | – | – | – |
